Some test systems named below: HCT-15 colon; HT29 colon; SNB-75 CNS; SNB-19 CNS; U251 CNS; PC-3 prostate; SK-MEL-5 melanoma; UACC-62 melanoma; LOX IMVI melanoma; SK-MEL-28 melanoma; SK-MEL-2 melanoma; EKVX NSCLC; SN12C renal; UO-31 renal; TK-10 renal; ACHN renal; CAKI-1 renal; A498 renal; CCRF-CEM leukemia; MOLT-4 leukemia.
Experiment in all cases: NCI-60 one-dose screen, 48 h (100 = growth as untreated, 0 = no growth, -100 = all killed)
Holding throughout (conditions): 10 µM unless noted

About 83,000 compounds went through this panel and 20% of them were active in at least one assay; those are over-represented in the sample as a whole.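 Treatment: one concentration, 48 hours, 96-well format. Scoring: percent growth, with anything below 10 considered active.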 Values without a mark were called inactive. Calls of active or inactive are those of the source.

Turning to `CC(C)C[C@@H]1N[C@@]2(C(=O)Nc3ccccc32)[C@@H](c2ccc(F)cc2)[C@@H]1C(=O)c1ccc(O)cc1`, the growth with HCT-15 colon is 93%; in the assay on HT29 colon it was 105%; in the assay with SNB-75 CNS, 96.8%; in the assay on SNB-19 CNS, 95.1%; in the assay on U251 CNS, 97.1%; with PC-3 prostate, 63.6%. The growth in the assay on SK-MEL-5 melanoma was 93.5%; in the assay on UACC-62 melanoma, 69%; in the assay on LOX IMVI melanoma it was 92.4%; in the assay with SK-MEL-28 melanoma it was 103%; in the assay with SK-MEL-2 melanoma, 102%; in the assay with EKVX NSCLC it was 79.9%. In addition, the growth with SN12C renal is 96.5%; in the assay on UO-31 renal, 58.3%; with TK-10 renal, 120%; with ACHN renal it was 80.1%; with CAKI-1 renal, 67.3%; in the assay on A498 renal it was 94.5%. The figures for the growth in the assay with CCRF-CEM leukemia and in the assay on MOLT-4 leukemia were 85% and 77.5%, respectively.
For `C=C(C)[C@@H]1CC[C@]2(COCCCNCCC#N)CC[C@]3(C)[C@H](CC[C@@H]4[C@@]5(C)CC[C@H](OCCCNCCC#N)C(C)(C)[C@@H]5CC[C@]43C)[C@@H]12`, the growth in the assay on HCT-15 colon was 47%; with HT29 colon it was 49.9%; in the assay on SNB-75 CNS it was 54.4%; with SNB-19 CNS, 83.5%; with U251 CNS it was 70.9%; in the assay with PC-3 prostate, 42.5%. Further, the growth in the assay with SK-MEL-5 melanoma was 15%; with UACC-62 melanoma, 69.1%; in the assay on LOX IMVI melanoma, -1.84% (active); in the assay with SK-MEL-28 melanoma, 90.5%; in the assay with SK-MEL-2 melanoma it was 93.7%; with EKVX NSCLC, 36.1%. Moreover, the growth was 52% in the assay on SN12C renal; 41.3% with UO-31 renal; 74.9% with TK-10 renal; 65.3% with ACHN renal; 34.8% in the assay with CAKI-1 renal; 43.3% with A498 renal. The growth in the assay with MOLT-4 leukemia was 28.2%.
In the case of `CC(=O)c1nnn(-c2c(C(=O)n3nc(C)cc3C)sc(=S)n2-c2ccccc2)c1C`, the growth with HCT-15 colon is 101%; with HT29 colon, 114%; in the assay with SNB-75 CNS, 98.4%; in the assay with SNB-19 CNS, 99.1%; with U251 CNS, 109%; in the assay on PC-3 prostate, 98.2%. Also, the growth in the assay on SK-MEL-5 melanoma is 100%; in the assay on UACC-62 melanoma, 86.2%; in the assay on LOX IMVI melanoma, 98.8%; with SK-MEL-28 melanoma, 112%; in the assay with SK-MEL-2 melanoma, 108%; with EKVX NSCLC, 90.7%. The growth is 103% in the assay with SN12C renal; 79.8% with UO-31 renal; 138% in the assay on TK-10 renal; 102% in the assay with ACHN renal; 91.8% in the assay with CAKI-1 renal; 94.9% in the assay on A498 renal. For the same compound, the growth in the assay with CCRF-CEM leukemia was 101%; with MOLT-4 leukemia it was 94.9%.
For `C=CC(=O)N1CC=C(c2cc3c(N[C@H](C)c4ccccc4)ncnc3[nH]2)CC1`, the growth was 82.6% with HCT-15 colon; 54% in the assay on HT29 colon; -0.73% (active) in the assay on SNB-75 CNS; 91.9% in the assay with SNB-19 CNS; 94.6% with U251 CNS; 82.7% with PC-3 prostate. The growth with SK-MEL-5 melanoma is 95.5%; in the assay with UACC-62 melanoma it was 85.5%; in the assay with LOX IMVI melanoma it was 56.2%; with SK-MEL-28 melanoma, 104%; in the assay with SK-MEL-2 melanoma it was 106%; in the assay with EKVX NSCLC, 30.5%. Also, the growth was 22.4% in the assay on SN12C renal; 19% with UO-31 renal; -3.79% (active) with TK-10 renal; 15.1% in the assay on ACHN renal; 11.3% with CAKI-1 renal; -17.4% (active) in the assay with A498 renal. Also, in the assay with MOLT-4 leukemia, the growth was 97.8%.
For `c1ccc(C(c2nc3ncncc3[nH]2)N2CSc3nc4ncncc4n3C2)cc1` (configuration not stated), the growth in the assay with HCT-15 colon is 80.4%; with HT29 colon it was 42.7%; in the assay with SNB-75 CNS, 45%; with SNB-19 CNS it was 96.9%; in the assay on U251 CNS, 92.1%; in the assay on PC-3 prostate it was 78.2%. The growth is 85.1% in the assay on SK-MEL-5 melanoma; 27.5% in the assay on UACC-62 melanoma; 13.2% with LOX IMVI melanoma; 98.4% in the assay on SK-MEL-28 melanoma; 70.5% in the assay with SK-MEL-2 melanoma; 94.4% in the assay on EKVX NSCLC. The growth with SN12C renal is 87.5%; in the assay on UO-31 renal, 70.9%; in the assay with TK-10 renal, 48.9%; in the assay on ACHN renal, 81.9%; in the assay on CAKI-1 renal, 41%; in the assay on A498 renal, 96.5%. In addition, the values for the growth in the assay with CCRF-CEM leukemia and in the assay on MOLT-4 leukemia were 32.1% and 23.8%, respectively.
For the compound `COc1cc(Cn2cc3c(c2)-c2onc(CN4CCOCC4)c2CC3)cc(OC)c1OC`, the growth with HCT-15 colon was 97.9%; in the assay on HT29 colon, 104%; in the assay on SNB-75 CNS, 117%; in the assay with SNB-19 CNS, 97.2%; in the assay on U251 CNS, 102%; in the assay with PC-3 prostate, 91.6%. In addition, the growth in the assay on SK-MEL-5 melanoma is 74.9%; in the assay on UACC-62 melanoma, 78.8%; in the assay with LOX IMVI melanoma, 100%; in the assay on SK-MEL-28 melanoma, 105%; in the assay on SK-MEL-2 melanoma, 104%; in the assay with EKVX NSCLC it was 83%. The growth in the assay with SN12C renal was 95.5%; with UO-31 renal, 78.7%; with TK-10 renal, 107%; in the assay with ACHN renal, 99.5%; in the assay on CAKI-1 renal, 94.7%; in the assay with A498 renal it was 114%. The growth in the assay with CCRF-CEM leukemia was 96.9%; with MOLT-4 leukemia, 98.3%.
On to `Cc1c(F)cc(C(N)=O)cc1NCC(=O)Nc1ccc([N+](=O)[O-])cc1`, for which the growth was 94% in the assay on HCT-15 colon; 105% in the assay with HT29 colon; 47.2% with SNB-75 CNS; 98.5% with SNB-19 CNS; 109% in the assay on U251 CNS; 89.5% in the assay with PC-3 prostate. Further, the growth is 95.7% in the assay on SK-MEL-5 melanoma; 84.2% in the assay with UACC-62 melanoma; 84.1% in the assay with LOX IMVI melanoma; 103% with SK-MEL-28 melanoma; 96.3% with SK-MEL-2 melanoma; 61.4% in the assay on EKVX NSCLC. Moreover, the growth in the assay on SN12C renal is 73.2%; in the assay with UO-31 renal, 56.7%; in the assay on TK-10 renal, 62.6%; with ACHN renal, 92.9%; in the assay on CAKI-1 renal it was 62.3%; in the assay with A498 renal it was 22.9%. The growth in the assay on MOLT-4 leukemia is 105%.
On to `CCN(CC)c1cn(-c2ccc(S(N)(=O)=O)cc2)nn1`, for which the growth was 105% in the assay on HCT-15 colon; 97.9% in the assay with HT29 colon; 83% in the assay with SNB-75 CNS; 102% in the assay with SNB-19 CNS; 100% in the assay on U251 CNS; 101% in the assay on PC-3 prostate. For the same compound, the growth is 104% in the assay on SK-MEL-5 melanoma; 94.9% with UACC-62 melanoma; 106% with LOX IMVI melanoma; 105% in the assay on SK-MEL-28 melanoma; 109% with SK-MEL-2 melanoma; 105% in the assay on EKVX NSCLC. Further, the growth in the assay on SN12C renal was 105%; in the assay on UO-31 renal it was 91.8%; in the assay on TK-10 renal, 103%; in the assay with ACHN renal, 106%; with CAKI-1 renal, 93.9%; in the assay on A498 renal, 83.4%. In addition, the growth was 106% in the assay on CCRF-CEM leukemia and 97.7% in the assay with MOLT-4 leukemia.

The record behind these values is PubChem BioAssay (NCI).
